Experiment [1] concerns Wnt5a (protein binding on small-molecule microarray). Description: small molecules binding Wnt5a protein – biophysical, small-molecule microarray, 635/667 nm fluorescence, primary screen (AID 1142).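 Note: fluorescence read at 667 nm with signal to noise per printed feature.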 The conditions noted are these: 635 nm fluorescence, higher = more signal.
A short description of experiment [2]: ATP-based viability of Huh7 replicon cells – cell-based, CellTiter-Glo luminescence, basal, 48 h, cytotoxicity control for HCV replication inhibitor project, primary screen (AID 1143).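 Note: Huh7 hepatoma cells carrying a hepatitis C replication reporter with no stimulus; test concentration not given here.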 The conditions noted are these: higher = more signal, called active from +8 up or from −8 down.
Experiment [3] is described as follows: Pseudomonas biofilm growth suppression – PAO1 strain, BacTiter-Glo luminescence, LB-PBS, primary screen (AID 1144). Particulars: P. aeruginosa PAO1 biofilm, 12 h, higher = more signal.
A short description of experiment [4]: basal CRE-LacZ reporter activity in PC12 – cell-based, unstimulated, primary screen (AID 1145). Particulars: no forskolin, luminescence, 4.5 h, higher = more signal, called active from +8 up or from −8 down.
A short description of experiment [5]: forskolin-driven CRE-LacZ activity in PC12 – cell-based, CRE-LacZ reporter, forskolin-stimulated, primary screen (AID 1146).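 Note: PC12 cells with 6xCRE LacZ reporter stimulated by forskolin 10 µM; beta-galactosidase reporter signal reflecting CREB driven transcription.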 Particulars: luminescence, 4.5 h, higher = more signal, called active from +8 up or from −8 down.
The target in experiment [6] is Streptavidin (Streptomyces avidinii) (UniProt P22629). Briefly: compounds binding control protein streptavidin – biophysical, small-molecule microarray, 635/667 nm fluorescence, artefact control for SMM compound annotation, primary screen (AID 1147).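 Note: signal reflects streptavidin binding to arrayed compounds as a control protein.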 Particulars: higher = more signal.
Sequence of Streptavidin (Streptomyces avidinii) (P22629 whole entry, looked up): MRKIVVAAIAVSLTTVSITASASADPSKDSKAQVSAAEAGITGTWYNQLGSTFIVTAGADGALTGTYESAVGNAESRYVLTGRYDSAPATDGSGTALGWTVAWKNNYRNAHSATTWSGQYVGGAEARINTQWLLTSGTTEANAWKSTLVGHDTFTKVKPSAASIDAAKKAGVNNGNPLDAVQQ
Experiment [7] is described as follows: probe aInhba binding on compound microarray – biochemical, small-molecule microarray, 635/667 nm fluorescence, primary screen (AID 1148).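 Note: score merges 667nm spot fluorescence with signal-to-noise for antibody binding to printed compounds.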 Particulars: higher = more signal.
Experiment [8] concerns the target Torsin-1A (Homo sapiens) (UniProt O14656). Description: TOR1A wild-type binding on microarray – cell lysate, small-molecule microarray, lysate, 635/667 nm, primary screen (AID 1149). Particulars: COS7 hTOR1A-WT lysate, 635 nm fluorescence, higher = more signal.
Experiment [9] has the same target. Description: torsin A mutant lysate binding on microarrays – cell lysate, small-molecule microarray, COS7 lysate, 635/667 nm fluorescence, primary screen (AID 1150).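 Note: score pools 667 nm emission and signal to noise measuring lysate protein binding.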 The conditions noted are these: COS7 hTOR1A mutant lysate, 635 nm fluorescence, higher = more signal.
In experiment [10] the test system is Sonic hedgehog protein (Shh). Description: Sonic hedgehog microarray binding compounds – biochemical, small-molecule microarray, 635/667 nm fluorescence, primary screen (AID 1151).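 Note: Shh protein binding to compounds spotted on small-molecule microarray slides; score combines spot fluorescence intensity with signal-to-noise across triplicate slides.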 The conditions noted are these: 635 nm fluorescence, higher = more signal.
A short description of experiment [11]: optical density shifts of acrAB sulA E. coli – strain DRC41, OD650, 48 h, E. coli filamentation inducer project, primary screen (AID 1152).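 Note: E. coli MC1000 strain DRC41 lacking acrAB efflux pump and sulA.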 The conditions noted are these: higher = more signal, called active from +8 up or from −8 down.
Experiment [12] in a line: probe aLefty1 binding on compound microarray – biochemical, small-molecule microarray, 635/667 nm fluorescence, primary screen (AID 1153).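 Note: score merges spot fluorescence with signal-to-noise ratio from the scanned slide images.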 Particulars: higher = more signal.
The nature of experiment [13]: plasmodial surface anion channel blockers, osmotic lysis – cell-based, P. falciparum Indochina, OD700, 1 h, primary screen (AID 1154). The conditions noted are these: P. falciparum Indochina infected RBC osmotic lysis, higher = more signal, called active from +8 up or from −8 down.
The nature of experiment [14]: plasmodial surface anion channel blockers, osmotic lysis – cell-based, P. falciparum Indochina, OD700, 2 h, primary screen (AID 1155).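 Note: lysis reports solute entry through the parasite surface anion channel PSAC.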 The conditions noted are these: P. falciparum Indochina infected erythrocytes, higher = more signal, called active from +8 up or from −8 down.
The nature of experiment [15]: changes in parasitized red cell lysis, either direction – P. falciparum Indochina, OD700, 3 h, PSAC antagonist project, primary screen (AID 1156). The conditions noted are these: P. falciparum-infected erythrocytes, osmotic lysis, higher = more signal, called active from +8 up or from −8 down.
Experiment [16] can be described thus: plasmodial surface anion channel blockers, osmotic lysis – cell-based, P. falciparum Indochina, OD700, 18 h, primary screen (AID 1157). The conditions noted are these: P. falciparum Indochina infected erythrocytes, osmotic lysis OD700, 18 h; higher = more signal, called active from +8 up or from −8 down.
Experiment [17] can be described thus: S6 kinase pathway phospho-S6 level changes – cell-based, A549, cytoblot, luminescence, serum-stimulated, primary screen (AID 1158).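 Note: serum-stimulated A549 lung adenocarcinoma cells; signal is phosphorylated S6 detected by cytoblot immunostaining with HRP secondary.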 Particulars: 5 h, higher = more signal.
Experiment [18] addresses NADPH oxidase 2 (Homo sapiens) (UniProt P04839). Description: compounds shifting NOX2 Amplex Red fluorescence – cell-based, HEK293-NOX2, PMA-stimulated, NOX inhibitor project, primary screen (AID 1159). Note: test concentration not given here. The conditions noted are these: 45 min, higher = more signal, called active from +8 up or from −8 down.
The target in experiment [19] is NADPH oxidase 4 (Homo sapiens) (UniProt Q9NPH5). Briefly: compounds shifting NOX4 Amplex Red fluorescence – cell-based, HEK293-NOX4, tetracycline-induced, NOX inhibitor project, primary screen (AID 1160). The conditions noted are these: HEK293-NOX4, Amplex Red H2O2 fluorescence, 45 min; higher = more signal, called active from +8 up or from −8 down.
Sequence of NADPH oxidase 4 (Homo sapiens) (Q9NPH5 whole entry, looked up): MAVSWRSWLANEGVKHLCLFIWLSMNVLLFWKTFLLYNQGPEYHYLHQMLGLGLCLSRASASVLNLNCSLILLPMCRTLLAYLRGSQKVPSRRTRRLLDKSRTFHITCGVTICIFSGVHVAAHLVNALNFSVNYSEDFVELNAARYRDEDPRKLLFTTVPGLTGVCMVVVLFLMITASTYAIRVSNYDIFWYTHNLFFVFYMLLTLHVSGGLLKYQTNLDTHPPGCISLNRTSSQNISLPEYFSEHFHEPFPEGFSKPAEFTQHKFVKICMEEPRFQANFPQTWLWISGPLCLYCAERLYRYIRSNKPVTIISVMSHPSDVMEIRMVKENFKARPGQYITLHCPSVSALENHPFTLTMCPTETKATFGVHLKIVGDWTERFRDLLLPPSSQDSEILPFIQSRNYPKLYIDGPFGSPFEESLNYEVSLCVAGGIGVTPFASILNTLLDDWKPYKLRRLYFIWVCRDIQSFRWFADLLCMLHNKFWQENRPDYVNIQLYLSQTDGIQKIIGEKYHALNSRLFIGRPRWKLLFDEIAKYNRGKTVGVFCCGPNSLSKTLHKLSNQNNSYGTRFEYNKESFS
Experiment [20] concerns the target NADPH oxidase 5 (Homo sapiens) (UniProt Q96PH1). Description: compounds shifting NOX5 Amplex Red fluorescence – cell-based, HEK293-NOX5, NOX inhibitor project, primary screen (AID 1161). The conditions noted are these: HEK293-NOX5, ionomycin, 45 min, higher = more signal.

The text below walks through data of PubChem BioAssay.

Active and inactive are the calls of the source. Unless noted, the rule behind the calls is not given here.

Sequence of NADPH oxidase 5 (Homo sapiens) (Q96PH1 whole entry, looked up): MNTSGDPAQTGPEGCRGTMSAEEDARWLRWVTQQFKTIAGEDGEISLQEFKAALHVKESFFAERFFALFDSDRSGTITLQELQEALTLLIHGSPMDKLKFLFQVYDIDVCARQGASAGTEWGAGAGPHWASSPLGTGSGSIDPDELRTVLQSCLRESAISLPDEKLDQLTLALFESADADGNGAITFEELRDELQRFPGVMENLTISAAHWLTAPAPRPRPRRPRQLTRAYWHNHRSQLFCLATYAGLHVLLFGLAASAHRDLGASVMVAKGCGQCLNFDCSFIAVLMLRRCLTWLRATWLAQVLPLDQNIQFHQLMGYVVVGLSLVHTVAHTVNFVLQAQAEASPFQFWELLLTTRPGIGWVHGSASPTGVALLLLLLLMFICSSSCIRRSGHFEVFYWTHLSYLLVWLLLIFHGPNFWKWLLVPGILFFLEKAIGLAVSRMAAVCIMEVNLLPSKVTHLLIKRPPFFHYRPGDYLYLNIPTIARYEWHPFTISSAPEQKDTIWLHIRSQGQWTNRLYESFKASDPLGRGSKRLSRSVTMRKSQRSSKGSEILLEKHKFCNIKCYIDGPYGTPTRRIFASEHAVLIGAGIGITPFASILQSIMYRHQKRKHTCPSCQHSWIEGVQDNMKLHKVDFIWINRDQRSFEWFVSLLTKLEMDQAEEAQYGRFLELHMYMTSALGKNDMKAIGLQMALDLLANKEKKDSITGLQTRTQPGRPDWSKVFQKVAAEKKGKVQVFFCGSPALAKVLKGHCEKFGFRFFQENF
Sequence of NADPH oxidase 2 (Homo sapiens) (P04839 whole entry, looked up): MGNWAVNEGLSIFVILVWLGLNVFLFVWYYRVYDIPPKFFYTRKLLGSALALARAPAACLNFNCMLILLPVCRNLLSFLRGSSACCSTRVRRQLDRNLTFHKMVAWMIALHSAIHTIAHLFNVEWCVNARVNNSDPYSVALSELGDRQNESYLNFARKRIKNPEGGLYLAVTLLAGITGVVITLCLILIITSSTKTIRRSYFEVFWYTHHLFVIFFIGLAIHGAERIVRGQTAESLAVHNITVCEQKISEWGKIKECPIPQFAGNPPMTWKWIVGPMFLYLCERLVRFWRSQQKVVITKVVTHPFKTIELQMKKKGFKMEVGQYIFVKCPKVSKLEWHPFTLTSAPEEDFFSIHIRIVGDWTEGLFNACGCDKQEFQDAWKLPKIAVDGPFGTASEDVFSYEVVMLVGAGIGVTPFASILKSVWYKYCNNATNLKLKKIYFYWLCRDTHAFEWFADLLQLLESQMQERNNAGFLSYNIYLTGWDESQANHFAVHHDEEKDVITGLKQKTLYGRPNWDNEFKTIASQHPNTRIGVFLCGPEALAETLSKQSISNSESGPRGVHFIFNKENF
Sequence of Torsin-1A (Homo sapiens) (O14656 whole entry, looked up): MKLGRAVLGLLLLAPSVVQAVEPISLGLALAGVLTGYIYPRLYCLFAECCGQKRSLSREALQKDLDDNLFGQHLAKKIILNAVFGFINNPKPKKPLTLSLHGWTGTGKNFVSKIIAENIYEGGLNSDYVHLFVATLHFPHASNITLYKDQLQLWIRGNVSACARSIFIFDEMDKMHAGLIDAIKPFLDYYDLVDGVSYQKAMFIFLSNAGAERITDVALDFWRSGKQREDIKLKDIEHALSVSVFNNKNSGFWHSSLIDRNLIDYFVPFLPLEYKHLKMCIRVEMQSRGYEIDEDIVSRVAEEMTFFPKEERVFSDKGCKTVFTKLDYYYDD

Regarding `[N-]=[N+]=Nc1ccccc1C[C@@]1(C(=O)NCc2ccccc2)N=C(c2ccc(OCCCO)cc2)O[C@@H]1c1ccccc1`, the composite z-score was found to be 0.967 in experiment [1]; 0.877 in experiment [6]; 0.175 in [7]; 0.324 with Torsin-1A (Homo sapiens) [8]; 0.506 with Torsin-1A (Homo sapiens) [9]; 0.242 in [10]. The composite z-score in experiment [12] turned out to be 1.43. Further, the z-score in [2] is -5.24 (inactive); in [3] it was -1.15 (inactive); in [4] it was 1.4 (inactive); in experiment [5], -1.99 (inactive); in experiment [11], 0.0295 (inactive); in experiment [13], 27.6 (active). Moreover, the z-score in [14] is 17.3 (active); in experiment [15], 1.4 (inactive); in experiment [16], 2.09 (inactive); in [17], 0.308; in experiment [18], -1.67 (inactive); in experiment [19], -0.0758 (inactive). The z-score in experiment [20] is -1.1.

Take `COc1ccc([Si](C)(C)[C@H]2[C@H](CCO)O[C@@]3(C(=O)N(Cc4ccccc4)c4ccc(NC(=O)[C@H](C)O)cc43)[C@@H]2C)cc1`: the composite z-score came to 0.571 in [1]; 0.0684 in experiment [6]; 0.0659 in experiment [7]; 0.569 with Torsin-1A (Homo sapiens) [8]; 0.437 in the experiment with Torsin-1A (Homo sapiens) [9]; 1.33 in [10]. This compound came in with a composite z-score in experiment [12] of 0.013. Further, the z-score was -7.85 (inactive) in experiment [2]; -1.29 (inactive) in experiment [3]; 20.8 (active) in experiment [4]; 1.12 (inactive) in experiment [5]; -0.0149 (inactive) in experiment [11]; 10.8 (active) in [13]. For the same compound, the z-score in experiment [14] was 2.73 (inactive); in experiment [15], 0.0811 (inactive); in experiment [16], 1.43 (inactive); in experiment [17] it was 0.0757; in [18], -0.699 (inactive); in experiment [19], 0.488 (inactive). In [20], the z-score was determined as 1.66.

Take `CCOC(=O)C1=CCC(c2ccncc2)N(S(=O)(=O)c2ccc(C)cc2)C1` (stereo not given): the composite z-score in experiment [1] is 0.637; in [6] it was 3.08; in experiment [7], 0.121; with Torsin-1A (Homo sapiens) [8], 0.344; with Torsin-1A (Homo sapiens) [9], 1.12; in experiment [10] it was 0.245. This compound also displayed a composite z-score in experiment [12] of 0.13. Further, the z-score in experiment [2] is -4.28 (inactive); in experiment [3] it was -0.83 (inactive); in experiment [4] it was 0.546 (inactive); in experiment [5], 0.882 (inactive); in experiment [11], 0.149 (inactive); in [13] it was 4.24 (inactive). For the same compound, the z-score in experiment [14] is 1.29 (inactive); in experiment [15], 0.488 (inactive); in experiment [16] it was 0.953 (inactive); in experiment [17], -0.0707; in experiment [18] it was 0.168 (inactive); in [19] it was 0.432 (inactive). In addition, the z-score in experiment [20] is 0.0402.

Turning to `COC(=O)C(CC#Cc1ccc2c(c1)[C@]1(C(=O)N2)[C@H](C(=O)N2CCCCCCC2)[C@H]2C(=O)O[C@H](c3ccccc3)[C@H](c3ccccc3)N2[C@@H]1c1ccc(OCCO)cc1)C(=O)OC`, the composite z-score in [1] was 2.02; in experiment [6], 4.12; in [7], 1.97; with Torsin-1A (Homo sapiens) [8], 3.57; with Torsin-1A (Homo sapiens) [9], 3.65; in experiment [10] it was 2.05. In addition, the composite z-score in [12] was found to be 3.14. Further, the z-score in [2] is -0.873 (inactive); in [3] it was 1.02 (inactive); in experiment [4], -0.581 (inactive); in experiment [5], -0.546 (inactive); in experiment [11], -0.215 (inactive); in experiment [13] it was 13.7 (active). In addition, the z-score is 2.51 (inactive) in experiment [14]; -5.71 (inactive) in experiment [15]; 0.588 (inactive) in [16]; -0.779 in [17]; 0.985 (inactive) in [18]; 0.827 (inactive) in experiment [19]. For the same compound, the z-score in experiment [20] stood at 1.6.

As to `CC[C@@H]1C=C(C(=O)O)[C@H](c2cccc(Cl)c2)N1S(=O)(=O)c1ccc(C)cc1`, the composite z-score in experiment [1] is -0.23; in experiment [6], 0.326; in experiment [7] it was -0.0018; with Torsin-1A (Homo sapiens) [8], 1.65; in the experiment with Torsin-1A (Homo sapiens) [9], 0.314; in [10] it was -0.726. The compound also returned a composite z-score in experiment [12] of 0.0043. Besides, the z-score is -0.733 (inactive) in [2]; 1.24 (inactive) in [3]; -0.322 (inactive) in [4]; -0.166 (inactive) in experiment [5]; -1.23 (inactive) in [11]; 0.522 (inactive) in [13]. For the same compound, the z-score was 0.229 (inactive) in experiment [14]; -0.0699 (inactive) in [15]; 0.29 (inactive) in [16]; -0.861 in experiment [17]; 0.416 (inactive) in experiment [18]; 0.185 (inactive) in experiment [19]. Moreover, the z-score in experiment [20] is 0.272.

Take `C=C(COC)C(=O)CC[C@H](OC(C)=O)c1ccccc1OCCO`: the composite z-score was 0.0375 in experiment [1]; -0.955 in experiment [6]; 0.858 in experiment [7]; 2.34 with Torsin-1A (Homo sapiens) [8]; 0.851 in the experiment with Torsin-1A (Homo sapiens) [9]; 1.8 in [10]. In [12], the composite z-score was -0.176. In addition, the z-score in experiment [2] is -4.1 (inactive); in [3] it was -0.0151 (inactive); in experiment [4], 6.35 (inactive); in [5], 4.62 (inactive); in experiment [11], 0.618 (inactive); in [13] it was 1.91 (inactive). The z-score was -0.291 (inactive) in experiment [14]; 0.537 (inactive) in experiment [15]; -1.49 (inactive) in experiment [16]; 1.2 in experiment [17]; -1.57 (inactive) in [18]; 0.456 (inactive) in experiment [19]. Besides, the z-score in experiment [20] is -1.41.

Take `CCOC(=O)C1=CC[C@@H](c2ccccc2)N(S(=O)(=O)c2ccc(C)cc2)[C@@H]1C#N`: the composite z-score in [1] was 0.0432; in experiment [6], 0.814; in experiment [7], -0.128; with Torsin-1A (Homo sapiens) [8] it was 0.0512; with Torsin-1A (Homo sapiens) [9], 0.291; in experiment [10], -0.0766. The compound further displayed a composite z-score in experiment [12] of 0.082. In addition, the z-score in [2] was -2.54 (inactive); in [3], -0.232 (inactive); in experiment [4], -0.266 (inactive); in [5], 40.6 (active); in experiment [11] it was 0.49 (inactive); in experiment [13], 4.46 (inactive). The z-score in [14] was 0.804 (inactive); in [15], 0.0758 (inactive); in [16] it was 1 (inactive); in experiment [17], -0.268; in [18] it was 0.224 (inactive); in experiment [19], -0.615 (inactive). Moreover, in experiment [20], the z-score was -0.14.

Turning to `COc1c(C)cc(-c2cc3c(c(CCc4ccccc4)n2)[Si](C(C)C)(C(C)C)O[C@H]3c2ccccc2)cc1C`, the composite z-score in experiment [1] is -0.169; in experiment [6], -0.0663; in experiment [7], -0.128; with Torsin-1A (Homo sapiens) [8] it was -1.11; with Torsin-1A (Homo sapiens) [9], -0.554; in experiment [10], -0.11. The composite z-score in [12] was -0.147. The z-score in experiment [2] was -2.84 (inactive); in experiment [3] it was -0.0716 (inactive); in experiment [4], -0.272 (inactive); in [5] it was 0.412 (inactive); in experiment [11], -1.05 (inactive); in experiment [13], 4.98 (inactive). The z-score in experiment [14] is 2.59 (inactive); in [15] it was 0.576 (inactive); in experiment [16], 1.09 (inactive); in experiment [17], -0.673; in [18], 0.283 (inactive); in [19], 1.11 (inactive). Moreover, in experiment [20], the z-score is 0.201.
